This note sets out measurements from PubChem BioAssay (NCATS).

Each structure is given as a SMILES string. Results filed as inconclusive are left out. Entries that show only a call come without a potency. Calls of active or inactive are those of the source. The call rests on the fitted dose curve; in most records, active means well fitted inhibition curve with a large enough effect; inconclusive means small, poorly fitted or top-dose-only effect; inactive means flat fitted curve, though single readings scatter.
Potency means the concentration at half of the fitted maximal effect.

The assay in a line: High Content Imaging Cell-Based qHTS for Inhibitors of the mTORC1 Signaling Pathway in MEF (Tsc2-/-, p53-/-) Cells (AID 2666).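 Further: percent of cells scored positive for phospho-rpS6 Ser235/236 immunostaining by imaging.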 Particulars: series mostly up to 38.3 µM. The source says: NIH Molecular Libraries Probe Production Centers Network [MLPCN]
NIH Chemical Genomics Center [NCGC]
Assay Submitter (PI): Blenis, John; Hoffman, Greg; Harvard University
NCGC Assay Overview: Thee mammalian target of rapamycin (mTOR) is an intracellular serine/threonine kinase Aberrant regulation of mTOR signaling plays a causative role in a number of human diseases, including cancer, benign tumors such as lymphangioleiomyomatosis (LAM) and Tuberous Sclerosis Complex (TSC), and metabolic diseases such as diabetes and obesity. This project aims to identify inhibitors of ribosomal protein S6 (rpS6) phosphorylation. The phosphorylation of rpS6 is a key event downstream of mTOR activation. The assay uses a phospho-specific antibody of phospho-rpS6 to detect inhibitors of mTOR activation. Mutations in the Tsc1 and Tsc2 genes are the underlying genetic lesions responsible for TSC, causing constitutive activation of the mTORC1 pathway and leading to profound effects on cell metabolism. Aberrant metabolism in cancer has recently received significant attention as a target to develop therapeutic agents in the treatment of cancer1. As Tsc2-/- cells have lost the ability to respond to energy and growth factor deprivation, these cells are unable to properly down regulate cellular biosynthetic processes in response to metabolic stress, and are thus extremely sensitive to glucose deprivation-induced death.2 A central goal of this project is to explore the unique cell survival and metabolic properties of cells with Tsc1 or Tsc2 by screening for compounds that selectively target the Tsc2-/- MEFs by screening both Tsc2-/- and WT MEF cell lines. We hope to better understand these aspects of TSC physiology in order to exploit them for therapeutic benefit.
NCGC IN Cell Assay Protocol:
For quantitative high throughput analysis of mTORC1 signaling, we developed a cell-based assay for immuno-fluorescence based detection of rpS6 phosphorylation on the Acumen Explorer that will be used a platform for the primary small molecule screen. Mouse embryonic fibroblasts (MEFs) are cultured in 1536-well plates using DMEM + 10% FBS. Twenty-four hrs after plating, test compounds (solubilized in DMSO) are delivered and incubated with the cells for 24 hrs at 37 degree Celsius. Following the incubation, media with compound is aspirated and the cells are fixed in 4% paraformaldehyde (PFA) containing PBS + 0.2% TX-100. Next, PFA is aspirated, cells are washed two times with PBS plus 0.2% TX-100 and the cells are blocked for 1 hr at room temperature (blocking buffer: LiCOR Blocking Buffer plus 0.2% TX-100). This is followed by aspiration and staining with Alexa-488 conjugated-phospho-rpS6 Ser235/236 antibody for 2 hours at room temperature (Cell Signaling Technology # 4803, 1:50 dilution in blocking buffer). Cells are washed two times with PBS plus 0.2% TX-100, and stained with 10 uM propidium iodide (PI) for 20-25 minutes for cell number measurement (1:500 dilution of Hoescht staining is also added for IN Cell imaging). Active wells which are selected (based on Acumen results) are imaged on the IN Cell 1000 (GE Healthcare) using the D360/40X and HQ480/40X excitation filters for the Hoechst and Alexa-488 cytoplasmic stains, respectively. The fluorescence emission filters used were HQ460/40M and HQ535/50M for the Hoechst and Alexa-488 cytoplasmic stains, respectively. The normalized phospho-S6 staining is calculated as the ratio of […] for the single concentration rapamycin control ([…] nM) and DMSO columns. […] Inhibition of the pathway is defined based on the normalized phospho-S6 intensity in rapamycin treated cells. Each treatment is reported as the % positive cells in the well, where thresholds are defined by selecting wells with the highest and lowest signal and differentiating between the % non-active and % active populations. […]
In general terms: In qHTS, concentration-response curves come from the screen itself.
As for `Cc1o[nH]c(=O)c1CC(N)C(=O)O` (stereo not given), the call was inactive.

As for `O=C1C=CC(=O)C=C1`, the call was inactive.

For `C#CCN[C@H](C)Cc1ccccc1`, the outcome was inactive.

`C[C@H](N)CN1CCc2ccc(Br)cc21`: the call was inactive.

Consider `CO[C@H]1CC=C2CCN3CCC4=C(CC(=O)OC4)[C@]23C1`, for which the outcome was inactive.

Take `O=[N+]([O-])c1cc(O)c(O)c([N+](=O)[O-])c1`: the compound was classed as inactive.

With `CC(C)(C)c1o[nH]c(=O)c1CC(N)C(=O)O` (stereo not given), the compound was classed as inactive.

`COc1ccc(CNC(=O)/C=C/c2ccc3[nH]cc(CCN(C)C)c3c2)cc1`: the outcome was inactive.

In the case of `COc1ccc2c(c1)[C@@]13CCCC[C@H]1[C@@H](C2)NCC3`, the call was inactive.

Turning to `CC(Cc1ccc(OCC(=O)O)cc1)NCC(O)c1cccc(Cl)c1` (stereo not given), the result was inactive.

Take `CN1CCc2cccc(Cl)c2CC1`: the compound was classed as inactive.

As for `CCNC(=O)[C@H]1O[C@@H](n2cnc3c(N)ncnc32)[C@H](O)[C@@H]1O`, the outcome was inactive.

Regarding `Cc1cc([C@@H]2CCCN2C)on1`, the call was inactive.

For the compound `CC(=O)c1c(O)c(C)c(O)c(Cc2c(O)c3c(c(C(=O)/C=C/c4ccccc4)c2O)OC(C)(C)C=C3)c1O`, the compound was classed as inactive.

With `CCS(=O)(=O)Nc1cccc(C(=C2CCCCC2)c2cnc[nH]2)c1`, the outcome was inactive.

For the compound `C=CCN1C[C@@H](C)N([C@H](c2ccc(C(=O)N(CC)CC)cc2)c2cccc(OC)c2)C[C@@H]1C`, the call was inactive.

Regarding `CN1CC[C@@]2(C)c3cc(OC(=O)Nc4ccccc4)ccc3N(C)[C@@H]12`, the result was inactive.

Consider `CCCN1CCC[C@@H](c2cccc(O)c2)C1`, for which the outcome was inactive.

As to `C=CCN1CC[C@]23c4c5ccc(O)c4O[C@H]2/C(=N/NC(=O)c2ccccc2)CC[C@@]3(O)[C@H]1C5`, the compound was called inactive.

Regarding `NNC(N)=O`, the call was inactive.

Turning to `COc1cc(CC(C)N)c(OC)cc1I` (stereo not given), the compound was classed as inactive.

As for `N[C@@H](Cn1ccc(=O)[nH]c1=O)C(=O)O`, the outcome was inactive.

In the case of `c1ccc2cc(CC3=NCCN3)ccc2c1`, the compound was classed as inactive.

As to `NC(N)=NOCC[C@H](N)C(=O)O`, the result was inactive.

With `COc1ccc2[nH]cc(CCN)c2c1`, the compound was called inactive.

Consider `N#C/C(=C/c1ccc(O)c(O)c1)C(N)=S`, for which the outcome was inactive.

Turning to `C=CCN(C1=NCCN1)c1c(Cl)cccc1Cl`, the compound was classed as inactive.

As to `NC(=O)c1cc(N2CC2)c([N+](=O)[O-])cc1[N+](=O)[O-]`, the result was inactive.

Consider `CCN1C[C@@]2(COC)C3[C@@H](OC)C4[C@@H]1C3([C@@H]1C[C@]3(O)[C@H](OC(=O)c5ccccc5)[C@@H]1[C@]4(OC(C)=O)[C@@H](O)[C@@H]3OC)[C@H](OC)C[C@H]2O`, for which the compound was classed as inactive.

`NC(=O)COc1c(F)cc(SCCNS(=O)(=O)c2ccccc2)cc1F`: the compound was called inactive.

On to `C[C@]12Cc3cn4c(nc3C=C1CCC1C2CC[C@@]2(C)[C@H]1CC[C@@]2(O)C#N)nc1ccccc14` (stereo not given in full), for which the outcome was inactive.

As to `NC(=O)c1ccc(OCC(O)CN2CC=C(c3ccc(F)cc3)CC2)cc1` (stereo not given), the result was inactive.

As for `NC(Cc1cc(O)c(O)cc1O)C(=O)O` (stereo not given), the outcome was inactive.

As for `CN1CCC(c2c[nH]c3ccc(O)cc23)CC1`, the compound was classed as inactive.

Consider `O=[N+]([O-])/C=C/c1ccc2c(c1)OCO2`, for which the compound was called inactive.

Consider `C[N+]1(C)CCOC(O)(c2ccc(-c3ccc(C4(O)C[N+](C)(C)CCO4)cc3)cc2)C1` (stereo not given), for which the result was inactive.

With `CCCC[N+]1(C)C2CC(OC(=O)[C@H](CO)c3ccccc3)CC1C1OC12` (stereo not given in full), the compound was classed as inactive.

As for `COc1ccc2c(c1O)-c1cccc3c1[C@@H](C2)N(C)CC3`, the result was inactive.

Turning to `CC12NC(Cc3ccccc31)c1ccccc12` (stereo not given), the compound was called inactive.

As for `c1ccc2c(c1)[I+]c1ccccc1-2`, the Potency was 3.29 µM (active).
